From the supplement of paper PMC6555819

Key:
Test in all cases: PBM binding z-score (relative to random genomic background probes); higher = stronger binding; sequences stand for … in GC…GCGATTGACAGCGTAGAATGAAGG
[1] = system: RARb homodimer (NR concentration 270 nM)
Method in brief: (§1)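 Scanned fluorescence from custom Agilent 4×180K protein-binding microarrays was regression-normalized. Binding z-scores use random background probes as reference. Ligand-free nuclear receptor dimers were incubated on the arrays for 1 h and detected with antibodies against each partner (one per run).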

[2] = system: RARg:RXRa (NR concentration 270 nM, RXRa partner concentration 90 nM)
Method in brief: as §1

[3] = system: RARg homodimer (NR concentration 270 nM)
Method in brief: as §1

[4] = system: RXRa DBDmut IVT, anti-RXR (DBD mutation: RXRa K156A/R161A, NR concentration 90 nM)
Method in brief: as §1

[5] = system: RXRa homodimer (NR concentration 180 nM)
Method in brief: as §1

[6] = system: THRa:RXRa (NR concentration 90 nM, RXRa partner concentration 90 nM)
Method in brief: as §1

[7] = system: THRa homodimer (NR concentration 90 nM)
Method in brief: as §1

[8] = system: VDR homodimer (NR concentration 270 nM)
Method in brief: as §1

Sequence	PBM binding z-score [1]	PBM binding z-score [2]	PBM binding z-score [3]	PBM binding z-score [4]	PBM binding z-score [5]	PBM binding z-score [6]	PBM binding z-score [7]	PBM binding z-score [8]
TAGACTAGGTCAGATCGGGCCAGTATACGCTATA	1.99	2.46	3.56	-0.416	1.24	3.92	-0.175	-0.33
CCTCGGAGGACAGAAGGTCAGAGCTGTCCGCTTT	3.43	3.39	2.55	0.0371	1.89	2.22	-0.0461	-0.131
CGTCCAAGGTCAGAGAGGTAAGTGAATGCCGAGT	3.27	4.7	5.39	2.67	3.85	3.5	1.8	1.71
TCTGCTAGGTCAACGATGGTCAGCCAATCTGCTA	3.23	4.3	5.2	1.06	2.55	3.16	0.561	-0.316
CTACCATGGTGAACAAGGTCGTTGATTACTATTC	1.04	0.598	0.184	0.982	0.913	1.99	1.1	1.41
CCTAGTTGGTTAGGAGGTCACACACCGGATATGA	3.78	4.04	3.53	0.861	3.97	3.42	2.5	3.06
CGACCTAGGTCAAGGACAGTGAATCTCCGCACGC	3.02	4.65	4.69	1.82	3.41	3.39	2.25	0.294
